Assay results reported in PubChem BioAssay (EPA / NIEHS).
Records with an inconclusive call do not appear. Calls of active or inactive are those of the source. Rule for the calls, unless noted: active = hit-call score of the fitted dose curve at least 0.9, where 1 is the maximum; inactive = score below 0.9.

Key:
[1] = read-out: Phosphatase and tensin (PTEN), PTEN (gene 5728); test: LTEA_HepaRG_PTEN: Life Technologies and Expression Analysis (LTEA) Assay for Phosphatase and tensin (PTEN) using HepaRG (AID 2283523); details: mRNA level, 48 h; actives raise or lower the signal
Summary of the method: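 Expression of PTEN is quantified in the human liver line HepaRG following two days of dosing (top concentration 100 uM, half-log dilutions, 0.5% DMSO). Values derive from bidirectional curve fitting relative to DMSO controls.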

[2] = read-out: solute carrier (SLC22A1), SLC22A1 (gene 6580); test: LTEA_HepaRG_SLC22A1: Life Technologies and Expression Analysis (LTEA) Assay for solute carrier (SLC22A1) using HepaRG (AID 2283524); details: mRNA level, 48 h; actives raise or lower the signal;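 for AC50: differentiated human HepaRG liver cells in serum-free induction medium; TaqMan qRT-PCR normalized to ACTB GAPDH and POLR2A housekeeping genes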
Summary of the method: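 Transcript induction or suppression of SLC22A1 in human HepaRG cultures is scored after 48 h chemical treatment, with DMSO (0.5%) as baseline for bidirectional fitting. Concentrations span eight half-log points topping at 100 uM.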

[3] = read-out: Pyruvate Dehydrogenase Kinase 4 (PDK4), PDK4 (gene 5166); test: LTEA_HepaRG_PDK4: Life Technologies and Expression Analysis (LTEA) Assay for Pyruvate Dehydrogenase Kinase 4 (PDK4) using HepaRG (AID 2283525); details: mRNA level, 48 h; actives raise or lower the signal
Summary of the method: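 Eight-point, half-log concentration series (max 100 uM, 0.5% DMSO) applied to differentiated HepaRG cells for 48 h in duplicate. Endpoint: PDK4 mRNA induction or repression by qRT-PCR against DMSO baseline.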

[4] = read-out: succinate dehydrogenase complex iron sulfur subunit B (SDHB), SDHB (gene 6390); test: LTEA_HepaRG_SDHB: Life Technologies and Expression Analysis (LTEA) Assay for succinate dehydrogenase complex iron sulfur subunit B (SDHB) using HepaRG (AID 2283528); details: mRNA level, 48 h; actives raise or lower the signal
Summary of the method: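 HepaRG, 48 h exposure, 8-pt half-log series from 100 uM in 0.5% DMSO, duplicates. Readout: SDHB mRNA by Fluidigm qRT-PCR vs housekeeping genes; bidirectional fit relative to DMSO.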

[5] = read-out: Signal transducer and activator of transcription 3 (Homo sapiens) (UniProt P40763); test: LTEA_HepaRG_STAT3: Life Technologies and Expression Analysis (LTEA) Assay for Signal transducer and activator of transcription (STAT3) using HepaRG (AID 2283529); details: mRNA level, 48 h; actives raise or lower the signal
Summary of the method: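 In this transcriptional endpoint, HepaRG cultures receive test chemicals at up to 100 uM for 48 h, tested in duplicate. STAT3 mRNA is normalized to ACTB, GAPDH and POLR2A.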

[6] = read-out: solute carrier (SLCO1B1), SLCO1B1 (gene 10599); test: LTEA_HepaRG_SLCO1B1: Life Technologies and Expression Analysis (LTEA) Assay for solute carrier (SLCO1B1) using HepaRG (AID 2283530); details: mRNA level, 48 h; actives raise or lower the signal
Summary of the method: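 Gain or loss of SLCO1B1 mRNA is fitted against the 0.5% DMSO vehicle in human HepaRG liver cells treated 48 h at up to 100 uM in half-log steps. Expression comes from qRT-PCR normalized to endogenous controls.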

[7] = read-out: sulfotransferase 2A1 (SULT2A1), SULT2A1 (gene 6822); test: LTEA_HepaRG_SULT2A1: Life Technologies and Expression Analysis (LTEA) Assay for sulfotransferase 2A1 (SULT2A1) using HepaRG (AID 2283531); details: mRNA level, 48 h; actives raise or lower the signal
Summary of the method: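 Cells were plated and cultured 48 h, switched to serum-free induction medium, then dosed in duplicate for 48 h (8 concentrations, max 100 uM). RNA was isolated and SULT2A1 expression measured by qRT-PCR; gain or loss of signal fitted relative to DMSO.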

[8] = read-out: Transforming Growth Factor (TGFA), TGFA (gene 7039); test: LTEA_HepaRG_TGFA: Life Technologies and Expression Analysis (LTEA) Assay for Transforming Growth Factor (TGFA) using HepaRG (AID 2283532); details: mRNA level, 48 h; actives raise or lower the signal
Summary of the method: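 Gene expression of TGFA was quantified by qRT-PCR after human HepaRG cells were treated for 48 h with test chemicals (eight concentrations, highest 100 uM, 0.5% DMSO). Activity in either direction was fitted relative to DMSO.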

[9] = read-out: Transforming Growth Factor (TGFB1), TGFB1 (gene 7040); test: LTEA_HepaRG_TGFB1: Life Technologies and Expression Analysis (LTEA) Assay for Transforming Growth Factor (TGFB1) Transporter using HepaRG (AID 2283533); details: mRNA level, 48 h; actives raise or lower the signal
Summary of the method: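 Expression change of TGFB1 in human HepaRG cells is measured after a 48 h chemical exposure, up to 100 uM in 0.5% DMSO vehicle. Curves are fitted in both directions relative to the DMSO baseline.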

TIMP1, TIMP1 (gene 7076) = test: LTEA_HepaRG_TIMP1: Life Technologies and Expression Analysis (LTEA) Assay for TIMP1 using HepaRG (AID 2283534); details: mRNA level, 48 h; actives raise or lower the signal;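 note: TaqMan qRT-PCR signal normalized to ACTB GAPDH and POLR2A housekeeping genes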
Summary of the method: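 We dosed human liver HepaRG cultures for 48 hours with up to 100 uM test chemical and measured TIMP1 expression by qRT-PCR. Activity in either direction is fitted relative to the 0.5% DMSO vehicle.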

[10] = read-out: Tumor necrosis factor receptor 1 (TNFRSF1A), TNFRSF1A (gene 7132); test: LTEA_HepaRG_TNFRSF1A: Life Technologies and Expression Analysis (LTEA) Assay for Tumor necrosis factor receptor 1 (TNFRSF1A) using HepaRG (AID 2283535); details: mRNA level, 48 h; actives raise or lower the signal
Summary of the method: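 Expression of TNFRSF1A in human HepaRG liver cells was measured by qRT-PCR 48 h after chemical dosing (maximum 100 uM). Bidirectional curve fitting used 0.5% DMSO as baseline.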

[11] = read-out: Thyroid Hormone Responsive (THRSP), THRSP (gene 7069); test: LTEA_HepaRG_THRSP: Life Technologies and Expression Analysis (LTEA) Assay for Thyroid Hormone Responsive (THRSP) using HepaRG (AID 2283536); details: mRNA level, 48 h; actives raise or lower the signal
Summary of the method: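 Cell model: human HepaRG, approx. 100,000 cells/well, 0.5% DMSO vehicle. Exposure lasts 48 h; phenobarbital 1 mM serves as induction positive control. Gene expression is measured by qRT-PCR against three endogenous control genes.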

[12] = read-out: Cellular tumor antigen p53 (Homo sapiens) (UniProt P04637); test: LTEA_HepaRG_TP53: Life Technologies and Expression Analysis (LTEA) Assay for Tumor Protein P53 (TP53) using HepaRG (AID 2283537); details: mRNA level, 48 h; actives raise or lower the signal
Summary of the method: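 HepaRG, 48 h exposure, top 100 uM, half-log 8-point, 0.5% DMSO vehicle, duplicates. Read: TP53 mRNA by TaqMan qRT-PCR, normalised to ACTB/GAPDH/POLR2A; bidirectional fit vs DMSO.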

[13] = read-out: UDP glucuronosyltransferase (UGT1A1), UGT1A1 (gene 54658); test: LTEA_HepaRG_UGT1A1: Life Technologies and Expression Analysis (LTEA) Assay for UDP glucuronosyltransferase (UGT1A1) using HepaRG (AID 2283538); details: mRNA level, 48 h; actives raise or lower the signal
Summary of the method: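 HepaRG, 48 h chemical exposure (top 100 uM, half-log 8-pt, 0.5% DMSO vehicle), duplicate wells; qRT-PCR (TaqMan, Fluidigm array) for UGT1A1 mRNA, housekeeping-normalized; bidirectional curve fit vs DMSO baseline.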

[14] = read-out: UDP glucuronosyltransferase (UGT1A6), UGT1A6 (gene 54578); test: LTEA_HepaRG_UGT1A6: Life Technologies and Expression Analysis (LTEA) Assay for UDP glucuronosyltransferase (UGT1A6) using HepaRG (AID 2283539); details: mRNA level, 48 h; actives raise or lower the signal
Summary of the method: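 Endpoint is UGT1A6 transcript induction or loss in a human liver cell line, quantified by TaqMan qRT-PCR 48 h after dosing. Concentrations ran from 100 uM downward in half-log steps in 0.5% DMSO; activity was fitted in both directions versus vehicle.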

[15] = read-out: X-box binding protein 1 (XBP1), XBP1 (gene 7494); test: LTEA_HepaRG_XBP1: Life Technologies and Expression Analysis (LTEA) Assay for X-box binding protein 1 (XBP1) using HepaRG (AID 2283540); details: mRNA level, 48 h; actives raise or lower the signal
Summary of the method: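 Human HepaRG monolayers receive test chemical for 48 h across an eight-point half-log series starting at 100 uM. XBP1 mRNA gain or loss is scored against DMSO by qRT-PCR.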

[16] = ATG_XTT_Cytotoxicity: Cytotoxicity Assessment in the Attagene TRANS-FACTORIAL HepG2 Assay (AID 2283584; active = hit-call score of the fitted dose curve at least 0.9, where 1 is the maximum)
Summary of the method: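 Transfect HepG2 with GAL4-UAS reporter units, dose compound, incubate 24 h, then measure viable cell number by XTT. Fit concentration response against DMSO baseline.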

[17] = read-out: Nuclear factor erythroid 2-related factor 2 (Homo sapiens) (UniProt Q16236); test: LTEA_HepaRG_NFE2L2: Life Technologies and Expression Analysis (LTEA) Assay for Nuclear factor erythroid 2-related factor 2 (NFE2L2) Transcription Factor using HepaRG (AID 2283527); details: mRNA level, 48 h; actives raise or lower the signal;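 note: TaqMan qRT-PCR transcript level normalised to ACTB GAPDH and POLR2A housekeeping genes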
Summary of the method: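 Human liver HepaRG line treated in duplicate for 48 h with an eight-point series topping at 100 uM. Gene expression of NFE2L2 by qRT-PCR, bidirectionally fitted against the vehicle control.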

[18] = LTEA_HepaRG_LDH_cytotoxicity: Cytotoxicity Assessment in the Life Technologies and Expression Analysis (LTEA) Assay (AID 2283563; active = hit-call score of the fitted dose curve at least 0.9, where 1 is the maximum)
Summary of the method: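 Human HepaRG hepatic cells are treated with test chemicals for 48 h at up to 100 uM in 0.5% DMSO. Cytotoxicity is scored from medium LDH against the vehicle control.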

Measured: AC50

Sequence of Nuclear factor erythroid 2-related factor 2 (Homo sapiens) (Q16236 whole entry, looked up): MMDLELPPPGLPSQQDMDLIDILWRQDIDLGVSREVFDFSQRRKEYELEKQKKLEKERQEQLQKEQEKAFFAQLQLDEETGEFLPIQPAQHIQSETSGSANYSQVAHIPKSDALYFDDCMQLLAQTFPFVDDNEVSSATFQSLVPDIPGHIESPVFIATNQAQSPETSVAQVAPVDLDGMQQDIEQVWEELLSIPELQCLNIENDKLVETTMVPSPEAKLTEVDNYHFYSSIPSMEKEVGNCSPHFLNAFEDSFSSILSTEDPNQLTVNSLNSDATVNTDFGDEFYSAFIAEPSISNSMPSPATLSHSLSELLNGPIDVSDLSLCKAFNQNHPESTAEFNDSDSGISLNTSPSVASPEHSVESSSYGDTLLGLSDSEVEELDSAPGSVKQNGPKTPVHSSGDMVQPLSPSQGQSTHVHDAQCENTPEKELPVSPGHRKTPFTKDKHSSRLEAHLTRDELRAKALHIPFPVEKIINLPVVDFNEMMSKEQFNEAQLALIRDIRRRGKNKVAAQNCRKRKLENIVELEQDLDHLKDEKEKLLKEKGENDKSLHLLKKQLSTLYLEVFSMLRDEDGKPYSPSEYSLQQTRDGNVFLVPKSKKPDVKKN
Sequence of Signal transducer and activator of transcription 3 (Homo sapiens) (P40763 whole entry, looked up): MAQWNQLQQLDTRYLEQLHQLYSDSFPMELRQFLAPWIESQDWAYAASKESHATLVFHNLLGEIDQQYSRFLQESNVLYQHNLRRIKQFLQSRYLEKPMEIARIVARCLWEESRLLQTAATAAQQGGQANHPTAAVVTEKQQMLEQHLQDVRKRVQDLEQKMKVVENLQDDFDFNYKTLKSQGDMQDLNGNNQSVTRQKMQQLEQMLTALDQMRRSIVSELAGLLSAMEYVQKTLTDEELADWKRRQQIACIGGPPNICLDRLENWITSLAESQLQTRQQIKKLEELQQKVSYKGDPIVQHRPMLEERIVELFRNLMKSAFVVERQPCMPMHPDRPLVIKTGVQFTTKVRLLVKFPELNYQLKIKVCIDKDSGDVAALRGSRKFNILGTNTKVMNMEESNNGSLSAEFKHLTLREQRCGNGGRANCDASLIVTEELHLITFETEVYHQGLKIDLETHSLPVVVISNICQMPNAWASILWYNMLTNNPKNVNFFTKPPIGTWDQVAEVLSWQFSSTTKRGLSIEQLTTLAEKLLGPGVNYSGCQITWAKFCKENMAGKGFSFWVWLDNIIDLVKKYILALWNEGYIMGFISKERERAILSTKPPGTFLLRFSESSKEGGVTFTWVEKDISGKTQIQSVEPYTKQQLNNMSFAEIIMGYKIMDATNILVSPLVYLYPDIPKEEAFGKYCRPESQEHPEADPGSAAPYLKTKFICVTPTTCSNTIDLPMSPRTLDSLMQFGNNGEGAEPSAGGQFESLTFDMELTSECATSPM
Sequence of Cellular tumor antigen p53 (Homo sapiens) (P04637 whole entry, looked up): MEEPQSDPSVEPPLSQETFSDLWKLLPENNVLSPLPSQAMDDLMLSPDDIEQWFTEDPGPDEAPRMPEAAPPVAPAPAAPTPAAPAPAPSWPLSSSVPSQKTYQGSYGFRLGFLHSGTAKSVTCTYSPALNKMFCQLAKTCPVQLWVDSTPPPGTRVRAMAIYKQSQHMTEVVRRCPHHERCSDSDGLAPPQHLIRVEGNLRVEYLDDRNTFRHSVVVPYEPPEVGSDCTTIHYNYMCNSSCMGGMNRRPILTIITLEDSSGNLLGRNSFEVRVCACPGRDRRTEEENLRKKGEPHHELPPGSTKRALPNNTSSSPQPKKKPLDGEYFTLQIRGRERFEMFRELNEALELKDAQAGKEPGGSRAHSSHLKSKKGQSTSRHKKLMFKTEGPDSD

CC(C)c1nnc2ccc(-c3ocnc3-c3cc(F)ccc3F)cn12
active: [2] 15.4 µM | [6] 50 µM | [7] 94 µM | [11] 9.92 µM | [13] 0.836 µM | [14] 80.3 µM | [15] 39 µM
not listed: [16] | [17] | [18]
inactive: all other assays above

OCc1c[nH]c2ccccc12
inactive: [16]

C=CCc1cc(S(=O)(=O)c2ccc(O)c(CC=C)c2)ccc1O
active: [1] 50 µM | [2] 89 µM | [3] 81.1 µM | [6] 85.4 µM | [7] 81.2 µM | [11] 88.4 µM | [14] 80.7 µM | [15] 66.7 µM
not listed: [12] | [18]
inactive: all other assays above

CCN(CC)C(=S)SSC(=S)N(CC)CC
not listed: [7]
inactive: all other assays above

NNC(=O)c1ccncc1
inactive: all assays above

NC(=O)N1c2ccccc2C=Cc2ccccc21
active: [13] 21.6 µM
not listed: [12] | [18]
inactive: all other assays above

Cc1cccc(O)c1C
inactive: [16]

COc1cc2c(c(OC)c1OC)-c1ccc(OC)c(=O)cc1[C@@H](NC(C)=O)CC2
active: [2] 0.105 µM | [3] 0.0626 µM | [4] 0.138 µM | [6] 0.136 µM | [7] 0.181 µM | [8] 0.0871 µM | [9] 0.04 µM | [11] 0.073 µM | [13] 0.113 µM | [14] 0.237 µM | [15] 0.218 µM
inactive: [1] | [17] | [5] | TIMP1, TIMP1 (gene 7076) | [10] | [18] | [16]

CC(C)CCCCCCOC(=O)C1CCCCC1C(=O)OCCCCCCC(C)C (centres undefined)
active: [7] 9.92 µM | [10] 0.00316 µM
not listed: [12] | [16] | [18]
inactive: all other assays above

CCc1ccc(O)c(C(C)(C)C)c1
not listed: [18]
inactive: all other assays above

O=C(O)[C@H](O)[C@@H](O)C(=O)O
not listed: [12] | [16] | [18]
inactive: all other assays above

O=C(O)c1cccc(C(=O)O)c1
not listed: [9] | [12] | [18]
inactive: all other assays above

CCCC(CCC)C(=O)O
not listed: [12] | [18]
inactive: all other assays above

O=C(N[C@H](CO)[C@H](O)c1ccc([N+](=O)[O-])cc1)C(Cl)Cl
inactive: [16]

Nc1ccn([C@@H]2O[C@H](CO)[C@@H](O)[C@@H]2O)c(=O)n1
not listed: [12] | [18]
inactive: all other assays above

CCc1cccc(CC)c1N
not listed: [18]
inactive: all other assays above

Cc1nccn1-c1ccc(Sc2cccc(C3(C(N)=O)CCOCC3)c2)cc1
active: [1] 28 µM | [2] 11.2 µM | [4] 27.4 µM | [5] 1.93 µM | [6] 13.6 µM | [7] 15 µM | [8] 9.24 µM | [9] 24.8 µM | [10] 7.54 µM | [11] 10.8 µM | [13] 23 µM | [14] 19.1 µM | [15] 7.33 µM
inactive: [3] | [17] | TIMP1, TIMP1 (gene 7076)

OC[C@H]1O[C@@H]2O[C@H]3[C@H](O)[C@@H](O)[C@@H](O[C@H]4[C@H](O)[C@@H](O)[C@@H](O[C@H]5[C@H](O)[C@@H](O)[C@@H](O[C@H]6[C@H](O)[C@@H](O)[C@@H](O[C@H]7[C@H](O)[C@@H](O)[C@@H](O[C@H]1[C@H](O)[C@H]2O)O[C@@H]7CO)O[C@@H]6CO)O[C@@H]5CO)O[C@@H]4CO)O[C@@H]3CO
not listed: [12] | [18]
inactive: all other assays above
